The nature of assay [1]: small molecules captured by biotinylated probe aFSTL3 – biochemical, small-molecule microarray, fluorescence 635/667, stem cell growth factor project, primary screen (AID 1064).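 Further: measures binding of the biotinylated anti-FSTL3 antibody to printed compounds.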 The settings on record: higher = more signal.
The nature of assay [2]: binders from COS7 lysate, DM2A8 probe, primary screen, torsin A project, cell lysate, small-molecule microarray, fluorescence 635/667 (AID 1065). The settings on record: higher = more signal, COS7 lysate expressing mutant human TOR1A.
Assay [3] can be described thus: small molecules captured by biotinylated probe aFGF2 – biochemical, small-molecule microarray, fluorescence 635/667, stem cell growth factor project, primary screen (AID 1067).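 Further: measures binding of biotinylated aFGF2 protein to printed compounds on slides; z-score merges feature fluorescence and signal-to-noise across triplicate slides.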 The settings on record: higher = more signal.
The nature of assay [4]: small molecules captured by biotinylated probe aFGF10 – biochemical, small-molecule microarray, fluorescence 635/667, stem cell growth factor project, primary screen (AID 1071).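 Further: score merges 667 nm spot intensity and signal to noise from triplicate slides.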 The settings on record: higher = more signal.
Assay [5] deals with Neurogenic locus notch homolog protein 2 (Homo sapiens) (UniProt Q04721). The assay is described as follows: small molecules binding Notch2 protein – biochemical, small-molecule microarray, 635 nm fluorescence, stem cell growth factors, primary screen (AID 1073). Conditions: higher = more signal.
The target in assay [6] is Pro-neuregulin-1, membrane-bound isoform (Homo sapiens) (UniProt Q02297). The assay can be described thus: small molecules binding neuregulin-1 protein – biochemical, small-molecule microarray, fluorescence 635/667, psychiatric disease protein project, primary screen (AID 1075).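 Further: score combines 667 nm spot fluorescence with signal to noise.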 The settings on record: NRG1 binding, 635 nm fluorescence, higher = more signal.
Chain of Pro-neuregulin-1, membrane-bound isoform (Homo sapiens) (Q02297 whole entry, looked up, the tested form may be a part, canonical isoform): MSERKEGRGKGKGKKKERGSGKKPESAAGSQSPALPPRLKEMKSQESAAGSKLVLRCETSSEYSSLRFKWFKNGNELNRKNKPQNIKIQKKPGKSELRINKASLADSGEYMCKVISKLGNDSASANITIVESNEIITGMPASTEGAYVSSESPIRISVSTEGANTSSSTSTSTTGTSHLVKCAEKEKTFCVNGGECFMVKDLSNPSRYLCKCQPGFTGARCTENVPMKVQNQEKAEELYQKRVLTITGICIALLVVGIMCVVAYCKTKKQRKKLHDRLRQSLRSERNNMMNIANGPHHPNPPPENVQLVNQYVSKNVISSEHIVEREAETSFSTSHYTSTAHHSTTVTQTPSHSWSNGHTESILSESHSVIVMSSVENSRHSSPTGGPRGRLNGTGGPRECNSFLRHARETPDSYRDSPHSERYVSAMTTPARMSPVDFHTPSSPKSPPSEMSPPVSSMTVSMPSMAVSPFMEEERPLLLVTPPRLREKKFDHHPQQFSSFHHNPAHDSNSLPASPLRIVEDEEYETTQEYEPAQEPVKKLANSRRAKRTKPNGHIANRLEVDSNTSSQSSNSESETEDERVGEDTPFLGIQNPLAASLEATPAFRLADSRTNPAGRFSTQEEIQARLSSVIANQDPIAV
Assay [7] relates to Neuregulin-1 EGF-like domain. The assay can be described thus: small molecules binding NRG1 EGF domain – biochemical, small-molecule microarray, 635 nm fluorescence, primary screen (AID 1081).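 Further: binding of the protein to compounds printed on small-molecule microarray slides.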 The settings on record: higher = more signal.
The nature of assay [8]: FRG1 expression reporter modulators in myotubes – cell-based, C2C12 myotubes, firefly/Renilla luciferase, luminescence, FRG1 inhibition for FSHD, primary screen (AID 1084). Conditions: FRG1 promoter luciferase, higher = more signal, called active from +8 up or from −8 down.
A short description of assay [9]: small molecules captured by biotinylated probe aFST – biochemical, small-molecule microarray, fluorescence 635/667, stem cell growth factor project, primary screen (AID 1086).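 Further: score merges 667 nm fluorescence with signal-to-noise of each printed compound spot.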 Conditions: higher = more signal.
A short description of assay [10]: binders of probe aHhip on microarray, primary screen, stem cell growth factor project, biochemical, small-molecule microarray, fluorescence 635/667 (AID 1087).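 Further: score merges spot fluorescence at 667nm with spot signal to noise ratio.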 The settings on record: higher = more signal.
Assay [11] relates to PRMT1 (protein arginine N-methyltransferase 1). The assay can be described thus: small molecules binding arginine methyltransferase PRMT1 – biochemical, small-molecule microarray, 635 nm fluorescence, primary screen (AID 1088).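 Further: binding of Prmt1 protein to compounds spotted on small-molecule microarray slides.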 The settings on record: higher = more signal.
Assay [12] is described as follows: growth effects on S. cerevisiae YJM789 – YJM789 clinical isolate, OD600, 24 h, basal, primary screen (AID 1089).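 Further: growth of clinical yeast isolate S. cerevisiae YJM 789 seeded 1000 cells per well; test concentration not given here.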 The settings on record: higher = more signal, called active from +8 up or from −8 down.
Assay [13] can be described thus: S. pombe growth modifiers, basal conditions – strain 972, OD600, 24 h, no modulator, primary screen (AID 1090).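 Further: basal condition with compound alone and no growth modifier present; test concentration not given here.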 Conditions: S. pombe 972 growth, higher = more signal, called active from +8 up or from −8 down.
Assay [14] is described as follows: budding yeast growth modifiers under rapamycin – strain BY4716, OD600, 96 h, primary screen (AID 1091). Further: test concentration not given here. The settings on record: S. cerevisiae BY4716 + rapamycin, higher = more signal, called active from +8 up or from −8 down.
Assay [15] addresses Torsin-1A-interacting protein 2 (Homo sapiens) (UniProt Q8NFQ8). The assay can be described thus: small molecules binding lysate-expressed LULL1 – cell lysate, human LULL1 lysate, 635/667 nm fluorescence, primary screen (AID 1092).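 Further: probe is lysate of COS7 cells overexpressing human LULL1; score merges per-feature 667 nm fluorescence with signal-to-noise.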 Conditions: small-molecule microarray, hLULL1 lysate binding, 635 nm fluorescence; higher = more signal.
Assay [16] can be described thus: optical density change of DRC41 E. coli – strain DRC41, OD650, 24 h, E. coli filamentation project, primary screen (AID 1093).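 Further: MC1000 strain lacking acrAB efflux and sulA so SOS filamentation is blocked; test concentration not given here.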 The settings on record: E. coli DRC41 growth, higher = more signal, called active from +8 up or from −8 down.
Assay [17] is described as follows: probe aLefty2 binding to arrayed compounds – biochemical, biotinylated probe, 635/667 nm fluorescence, primary screen (AID 1094).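 Further: score merges spot fluorescence near 667 nm with spot signal-to-noise ratio.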 Conditions: small-molecule microarray, higher = more signal.
Assay [18] concerns Noggin (protein binding on small-molecule microarray). The assay is described as follows: small molecules binding Noggin protein – biochemical, 635/667 nm fluorescence, primary screen (AID 1095).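 Further: score merges 667 nm feature fluorescence with signal to noise over triplicate slides.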 Conditions: 635 nm fluorescence, higher = more signal.
The target in assay [19] is Neurogenic locus notch homolog protein 3 (Homo sapiens) (UniProt Q9UM47). The assay is described as follows: small molecules binding NOTCH3 protein – biochemical, 635/667 nm fluorescence, primary screen (AID 1096). Conditions: small-molecule microarray, 635 nm fluorescence, higher = more signal.
Chain of Neurogenic locus notch homolog protein 3 (Homo sapiens) (Q9UM47 whole entry, looked up): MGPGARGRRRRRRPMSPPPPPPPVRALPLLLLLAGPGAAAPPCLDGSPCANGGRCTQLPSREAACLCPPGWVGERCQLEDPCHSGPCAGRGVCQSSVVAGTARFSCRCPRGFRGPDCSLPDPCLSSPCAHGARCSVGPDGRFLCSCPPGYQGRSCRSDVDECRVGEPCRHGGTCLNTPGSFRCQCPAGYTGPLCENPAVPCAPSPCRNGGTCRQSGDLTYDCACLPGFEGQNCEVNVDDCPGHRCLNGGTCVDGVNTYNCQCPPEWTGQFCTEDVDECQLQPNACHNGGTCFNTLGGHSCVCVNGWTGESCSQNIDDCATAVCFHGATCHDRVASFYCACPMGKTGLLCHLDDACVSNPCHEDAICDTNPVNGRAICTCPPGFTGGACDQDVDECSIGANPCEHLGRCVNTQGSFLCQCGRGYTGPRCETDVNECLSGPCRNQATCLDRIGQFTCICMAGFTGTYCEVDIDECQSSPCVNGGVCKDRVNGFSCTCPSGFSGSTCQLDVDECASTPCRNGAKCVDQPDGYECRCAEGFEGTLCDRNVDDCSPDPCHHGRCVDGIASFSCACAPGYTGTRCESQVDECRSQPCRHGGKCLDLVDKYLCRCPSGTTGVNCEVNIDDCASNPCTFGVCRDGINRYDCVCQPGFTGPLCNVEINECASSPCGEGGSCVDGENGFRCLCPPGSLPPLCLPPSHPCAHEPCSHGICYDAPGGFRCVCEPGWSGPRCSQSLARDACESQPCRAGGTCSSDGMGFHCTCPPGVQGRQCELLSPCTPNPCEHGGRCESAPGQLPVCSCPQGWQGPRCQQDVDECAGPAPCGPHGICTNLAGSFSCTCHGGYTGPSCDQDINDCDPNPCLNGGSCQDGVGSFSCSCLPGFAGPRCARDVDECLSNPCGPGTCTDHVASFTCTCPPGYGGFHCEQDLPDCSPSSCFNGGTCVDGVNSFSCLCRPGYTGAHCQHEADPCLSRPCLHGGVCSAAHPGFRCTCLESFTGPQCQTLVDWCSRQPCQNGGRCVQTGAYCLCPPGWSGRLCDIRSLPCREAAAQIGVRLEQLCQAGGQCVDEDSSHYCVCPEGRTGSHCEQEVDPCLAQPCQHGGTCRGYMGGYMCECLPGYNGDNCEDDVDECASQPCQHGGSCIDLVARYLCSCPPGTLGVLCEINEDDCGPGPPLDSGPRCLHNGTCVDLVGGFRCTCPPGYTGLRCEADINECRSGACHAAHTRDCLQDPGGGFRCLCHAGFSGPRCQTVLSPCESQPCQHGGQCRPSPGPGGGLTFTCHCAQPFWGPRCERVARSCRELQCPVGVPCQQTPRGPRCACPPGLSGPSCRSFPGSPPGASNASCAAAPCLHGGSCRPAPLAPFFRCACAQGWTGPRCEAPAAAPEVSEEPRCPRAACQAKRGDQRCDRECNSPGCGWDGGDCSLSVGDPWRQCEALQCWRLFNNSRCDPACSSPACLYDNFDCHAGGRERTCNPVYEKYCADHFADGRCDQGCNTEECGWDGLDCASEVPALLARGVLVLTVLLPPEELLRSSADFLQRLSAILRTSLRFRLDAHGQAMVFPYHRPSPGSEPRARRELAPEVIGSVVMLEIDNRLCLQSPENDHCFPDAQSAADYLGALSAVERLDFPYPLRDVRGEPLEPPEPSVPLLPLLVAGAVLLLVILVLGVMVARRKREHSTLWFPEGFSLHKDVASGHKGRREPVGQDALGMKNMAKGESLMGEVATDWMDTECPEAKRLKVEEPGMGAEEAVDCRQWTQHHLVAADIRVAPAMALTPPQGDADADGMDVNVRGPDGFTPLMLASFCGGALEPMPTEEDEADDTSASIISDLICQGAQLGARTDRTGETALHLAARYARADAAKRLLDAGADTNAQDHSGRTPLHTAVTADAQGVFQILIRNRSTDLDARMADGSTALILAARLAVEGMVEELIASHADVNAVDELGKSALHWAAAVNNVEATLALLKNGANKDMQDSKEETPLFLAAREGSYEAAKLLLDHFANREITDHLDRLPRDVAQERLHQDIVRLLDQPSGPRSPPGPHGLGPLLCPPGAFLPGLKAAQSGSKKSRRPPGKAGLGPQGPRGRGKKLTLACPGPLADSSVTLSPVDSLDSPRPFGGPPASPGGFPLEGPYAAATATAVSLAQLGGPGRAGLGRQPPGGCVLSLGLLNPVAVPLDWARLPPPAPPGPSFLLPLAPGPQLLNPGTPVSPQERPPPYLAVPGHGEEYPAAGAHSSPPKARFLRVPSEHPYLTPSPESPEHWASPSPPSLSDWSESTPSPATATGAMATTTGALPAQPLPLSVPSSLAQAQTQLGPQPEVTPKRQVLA
Assay [20] can be described thus: probe aEGFR binding to arrayed compounds – biochemical, biotinylated probe, 635/667 nm fluorescence, primary screen (AID 1097).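 Further: probe is a biotinylated anti-EGFR antibody binding compounds printed on slides; score combines fluorescence near 667 nm and signal to noise of each spot.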 The settings on record: small-molecule microarray, higher = more signal.

The source made the active and inactive calls.

Chain of Torsin-1A-interacting protein 2 (Homo sapiens) (Q8NFQ8 whole entry, looked up): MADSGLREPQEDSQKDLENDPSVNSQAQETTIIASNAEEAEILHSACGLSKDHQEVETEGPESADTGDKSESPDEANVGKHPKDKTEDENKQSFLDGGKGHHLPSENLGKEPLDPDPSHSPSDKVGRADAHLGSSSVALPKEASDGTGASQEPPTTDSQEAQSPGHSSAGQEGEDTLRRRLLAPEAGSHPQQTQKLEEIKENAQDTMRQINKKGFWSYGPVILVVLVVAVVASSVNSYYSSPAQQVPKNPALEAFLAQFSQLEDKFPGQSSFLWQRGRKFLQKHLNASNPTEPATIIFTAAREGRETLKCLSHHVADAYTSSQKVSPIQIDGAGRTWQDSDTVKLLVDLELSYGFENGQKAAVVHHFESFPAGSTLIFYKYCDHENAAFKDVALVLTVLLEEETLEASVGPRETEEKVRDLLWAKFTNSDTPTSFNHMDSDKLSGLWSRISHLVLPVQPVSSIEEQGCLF

For the compound `C=CC[C@@H](OC(=O)Nc1ccc(SC)cc1)c1ccc(OCCO)cc1`, the composite z-score was 1.15 in assay [1]; -0.325 in [2]; -0.175 in assay [3]; -0.932 in assay [4]; -1.77 in assay [5]; 0.767 in assay [6]. In addition, the composite z-score in [7] was 0.801; in assay [9], -0.464; in assay [10] it was -0.251; in assay [11], -0.306; in assay [15], 2.42; in assay [17] it was 0.214. Moreover, the composite z-score is -1.07 in assay [18], -0.525 in [19] and -0.204 in assay [20]. The z-score was 4.02 (inactive) in [8]; -0.0227 (inactive) in assay [12]; -3.88 (inactive) in assay [13]; 0.0294 (inactive) in assay [14]; 1.4 (inactive) in assay [16].

For the compound `CC(C)CCC[C@@H](C)[C@H]1CC[C@@]2(C)C3=C(CC[C@]12C)[C@@]1(C)CC[C@H](OC(=O)CCl)C(C)(C)C1CC3` (stereo not given in full), the composite z-score in [1] is -0.503; in [2], 0.331; in assay [3] it was -0.0787; in assay [4], 0.422; in assay [5], 0.753; in assay [6], 0.0429. Besides, the composite z-score in [7] is 0.59; in [9] it was 0.104; in assay [10], -0.0237; in assay [11], -0.132; in assay [15], 0.424; in assay [17], -0.145. Besides, the composite z-score in assay [18] came to 0.44; in assay [19] it was 0.847; in [20], 0.0143. Also, the z-score in assay [8] was -0.0513 (inactive); in assay [12], -0.0688 (inactive); in assay [13], -0.178 (inactive); in assay [14], -0.208 (inactive); in assay [16] it was 3.26 (inactive).

Turning to `C=C(COC)C(=O)CC[C@H](OC(=O)c1cccnc1)c1cccc(OCCO)c1`, the composite z-score is 0.822 in assay [1]; 1.9 in [2]; 0.119 in [3]; 0.833 in assay [4]; -0.381 in assay [5]; -0.318 in [6]. Moreover, the composite z-score was determined as 0.0423 in [7]; 0.331 in assay [9]; 0.503 in assay [10]; 1.36 in assay [11]; 0.241 in assay [15]; 0.649 in [17]. In addition, the composite z-score came to 1.29 in assay [18], 0.176 in assay [19] and 0.431 in [20]. Also, the z-score in assay [8] is 0.0417 (inactive); in [12] it was 1.25 (inactive); in assay [13], -0.231 (inactive); in [14], 1.56 (inactive); in [16], 1.18 (inactive).

For `CO[C@H]1O[C@H](CO)[C@@H](OC(=O)Nc2ccccc2)[C@H](OC(=O)Nc2ccc3c(c2)OCO3)[C@H]1OC(=O)Nc1ccc2c(c1)OCO2`, the composite z-score in assay [1] was determined as 0.381; in assay [2], 0.45; in [3], 0.128; in assay [4] it was 0.7; in assay [5], 1.29; in assay [6], 1.61. Also, the composite z-score in assay [7] was 1.23; in assay [9], 0.29; in assay [10], -0.175; in assay [11] it was 1.56; in [15], 2.8; in [17], 0.0789. For the same compound, the results for the composite z-score in [18], in assay [19] and in [20] were 0.128, 1.06 and -0.0527, respectively. The z-score in [8] was 4.5 (inactive); in [12], 0.648 (inactive); in assay [13], 0.494 (inactive); in [14] it was 2.28 (inactive); in assay [16], 2.75 (inactive).

For the compound `C=CCNC(=O)[C@@H]1[C@H]2C(=O)O[C@H](c3ccccc3)[C@H](c3ccccc3)N2[C@H](c2ccc(O)cc2)[C@@]12C(=O)N(C(=O)OCCOC)c1ccc(C#Cc3ccc(OC)cc3)cc12`, the composite z-score in [1] is -0.828; in assay [2], 0.974; in assay [3] it was -0.0761; in assay [4], 0.856; in assay [5], 1.34; in [6], 1.41. The composite z-score is 1.16 in assay [7]; 0.316 in assay [9]; -0.0994 in assay [10]; 1.55 in assay [11]; 2.08 in assay [15]; -0.111 in assay [17]. For the same compound, the results for the composite z-score in assay [18], in assay [19] and in assay [20] were 0.605, 1.12 and -0.0674, respectively. Also, the z-score in [8] is -0.374 (inactive); in assay [12], 0.342 (inactive); in assay [13], 0.1 (inactive); in [14] it was 2.6 (inactive); in assay [16], 2.2 (inactive).
